High-throughput results: PubChem, National Center for Advancing Translational Sciences (NCATS)
Rows were chosen to be rich in hits. Some 5.7% of all compounds tested hit in one or more screens of this group.
HT1080-NT tox = qHTS for induction of synthetic lethality in tumor cells producing 2HG: qHTS for the HT-1080-NT fibrosarcoma cell line; HT-1080-NT fibrosarcoma viability, CellTiter-Glo ATP luminescence, 48 h; Potency, µM (highest dose often 46.1 µM), usual class: cytotoxic; actives 1.6% (n = 360,000);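 further: NT is the 2HG producing partner of a matched IDH1 knockdown line; nearly all actives have a fitted effect of over 55% in size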
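Toxicity toward the 2HG-producing NT line was scored as %Activity, normalised to DMSO and no-cell wells, from CellTiter-Glo luminescence after 48 hours' treatment.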
HT1080 IDH1KD tx = qHTS for induction of synthetic lethality in tumor cells producing 2HG: qHTS for the HT-1080-IDH1KD cell line; Potency, µM (top dose mostly 46.1 µM), most hits filed as cytotoxic; HT-1080 IDH1 knockdown viability, ATP luminescence, 48 h; actives 2% (n = 360,000)
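HT-1080-IDH1KD cells (IDH1 knocked down), 750/well in RPMI with 5% FBS, treated with compound 48 h at 37 degrees C. Viability by CellTiter-Glo luminescence, normalised to DMSO and no-cell wells; concentration-response curves classed.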
KB-3-1 tox = qHTS assay for MDR1-selective chemotherapeutics: Primary screen using the parental adenocarcinoma cell KB-3-1 | KB-3-1 viability, CellTiter-Glo ATP luminescence, 72 h | Potency, µM (doses to about 46.1 µM), usual class: cytotoxic | actives 1.4% (n = 400,000) | AID 1347075, 2019; further: nearly all actives have a fitted effect of over 60% in size
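Viability of parental KB-3-1 cells, measured by CellTiter-Glo luminescence, followed a 72 h incubation at 37 °C with pinned compounds in phenol-red-free DMEM containing 10% FBS.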
KB-V1 cytotox = qHTS assay for MDR1-selective chemotherapeutics: Primary screen using the drug-selected MDR subline cells KB-V1 | Potency, µM (titrated, usually from 46.1 µM), most hits filed as cytotoxic | KB-V1 MDR cells viability, CellTiter-Glo, 72 h | actives 3.4% (n = 400,000); further: nearly all actives have a fitted effect of over 60% in size
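Potencies derive from concentration-effect curves fitted to normalized luminescence (CellTiter-Glo) of KB-V1 cells treated for 72 h at 37 degrees C in phenol-red-free DMEM containing 10% FBS.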
Hits are given with their value; i = inactive; ? = inconclusive; nt = no result shown; [ ] = dose if it differs, or a comment. The call rests on the fitted dose curve; in most records, active means well fitted curve in the direction sought with a large enough effect; inconclusive means small, poorly fitted or top-dose-only effect, or another doubt; inactive means no such curve, though single readings can be large; an effect the other way counts as inactive or inconclusive.

SMILES | HT1080-NT tox | HT1080 IDH1KD tx | KB-3-1 tox | KB-V1 cytotox
Cc1cc(C)c2c(NC(=O)CCl)nn(C)c2n1 | ? | ? | i | i
CCN1C(=O)CC(C(=O)Nc2ccc(F)cc2)SC1=Nc1cccc(OC)c1 (stereo unspecified) | i | i | ? | 18µM
Cc1ccc(NC(=O)c2cc(=O)c3ccccc3o2)c(C)c1 | i | i | i | ?
Cc1cc(C)cc(NC(=O)c2cc(CN3CCCC3)on2)c1 | nt | nt | i | i
CSc1cccc(-n2cc(-c3ccc4c(c3)OCO4)[nH]c2=O)c1 | ? | ? | 4.1µM | 7.3µM
S=c1[nH]cc(-c2ccccc2)n1-c1ccccc1 | i | i | i | i
CC1(C)C2CCC1(C)C(OC(=O)CC(=O)O)C2 (stereo unspecified) | i | i | i | i
Cc1cc(OCCCN2CCC(C(O)(c3ccccc3)c3ccccc3)CC2)ccc1Br | 16.4µM | ? | ? | 20.6µM
O=C(C[n+]1ccccc1Cl)c1ccccc1 | nt | nt | i | i
Cc1ccc2c(c1)c(C)cc[n+]2Cc1ccccc1 | i | ? | 8.2µM | i
COc1cc2c(NC3CCN(C)CC3)nc(N3CCCN(C)CC3)nc2cc1OCCCCN(C)C | nt | nt | 16µM | i
COc1ccc(Cl)cc1NC(=O)C(C)Sc1nnc(C2CC2)n1C1CC1 (stereo unspecified) | i | i | i | 18µM
CCOc1ccccc1NC(=O)Cn1c(=O)n(-c2ccc(C)cc2)c(=O)c2c1cnn2C | nt | nt | i | i
COc1cc2nc(N3CCCN(C)CC3)nc(N(C)C)c2cc1OC | i | i | nt | nt
Cc1cccc(NC(=O)CSc2nc(-c3cccs3)cc(C(F)(F)F)c2C#N)c1 | nt | nt | i | i
O=C1OCC(CO)(CO)N=C1NNc1ccccc1Cl | 10µM | i | i | i
O=C(c1ccc(F)cc1)N1CCN(c2cc(N3CCCCC3)c(F)cc2[N+](=O)[O-])CC1 | i[9.24 µM] | ? | i | 9.2µM
COc1ccccc1COCC(O)CN1CCN(S(=O)(=O)c2cccc(F)c2)CC1 (stereo unspecified) | i | i | i | i
Cc1ccc(C)c(NC(=O)C2CCCN(c3nc4ccccc4s3)C2)c1 (stereo unspecified) | nt | nt | i | i
CC(C)c1ccc(NC(=S)NN(c2ccccc2)c2ccccc2)cc1 | i | i | i | 21µM
COc1cc(NC(=O)Nc2nc(C(N)Cc3ccc(C(F)(F)F)cc3)cs2)cc(OC)c1OC (stereo unspecified) | 20.6µM | 18.4µM | ? | i
CC(=O)c1cccc(NC(=O)C(CC(C)C)NS(=O)(=O)c2ccc3c(c2)CCN3C(C)=O)c1 (stereo unspecified) | nt | nt | ? | i
Cc1cc(S(=O)(=O)NCC(c2ccccc2)c2ccccc2)ccc1-n1cnnn1 | i | i | i | 18µM
COc1ccc(/C=C/c2ccnc3ccccc23)c(OC)c1 | nt | nt | ? | i
Cc1ccc(NC(=O)c2cccc(C(=O)OC(C)C)n2)c(Br)c1 | i | i | i | i
SMILES | HT1080-NT tox | HT1080 IDH1KD tx | KB-3-1 tox | KB-V1 cytotox
O=C(c1ccccc1)N(Cc1ccc(F)cc1)Cc1nc2ccccc2c(=O)[nH]1 | 7.08µM | 6.31µM | i | i
Cc1ccsc1C1NC(=O)c2c(sc3c2CCCC3)N1 (stereo unspecified) | i | i | i | 15µM
O=C(NCC1CCCC(CNC(=O)N2CCc3ccccc32)C1)N1CCc2ccccc21 (stereo unspecified) | ? | 20µM | i | 5.2µM
O=C(NC1=C(NC2CCS(=O)(=O)C2)C(=O)c2ccccc2C1=O)c1ccccc1 (stereo unspecified) | 14.6µM | 18.4µM | ? | ?
COc1ccc(NC(=O)CN2C(=O)CC(c3ccco3)Sc3ccccc32)cc1OC (stereo unspecified) | nt | nt | i | 18.4µM
CCc1ccc(NC(=O)CSc2nc(C)c(C(=O)Nc3ccccc3)c(-c3ccc(OC)c(OC)c3)c2C#N)cc1 | nt | nt | i | i
Cc1ccc(C2C3=C(NCCN=C3c3ccccc3)C(=O)N2c2ccccc2)cc1 (stereo unspecified) | 11.2µM | ? | i | i
O=C(/C=C/c1ccccc1)CC(O)(c1ccccc1)C(F)(F)C(F)F (stereo unspecified) | 15.8µM | 12.6µM | i | ?
Cn1c(=O)c2c(nc(N3CCOCC3)n2Cc2cccc(Br)c2)n(C)c1=O | nt | nt | i | ?
Cc1oc(-c2ccccc2F)nc1CN1CCC(C(=O)NCc2ccco2)CC1 | i | i | i | i
CCOC(=O)C1CCN(c2c(-c3ccccc3)c3cc(Cl)ccc3[nH]c2=O)CC1 | i | i | i | i
Cn1c(=O)c([N+](=O)[O-])c(NCCCn2ccnc2)c2ccccc21 | i | i | i | i
Cc1ccc2nc3c(c(Nc4ccc(C)c(C)c4)c2c1)CCC3 | nt | nt | i | 18.4µM
COc1ccc(-c2noc(-c3ccc4c(c3)OCO4)n2)cc1 | i | i | i | i
COc1cccc(C2CC(c3cccc(NS(C)(=O)=O)c3)=NN2C(=O)c2ccccc2)c1OC (stereo unspecified) | i | i | i | 13µM
CCCN(Cc1ccc(C)cc1)C(=O)c1ccc(CNS(=O)(=O)c2ccc(C(C)=O)cc2)cc1 | i[9.24 µM] | i | i | i
Cc1c(CNC2CCC(C)CC2)c(C(=O)O)c(C)n1Cc1ccc(Cl)cc1 (stereo unspecified) | nt | nt | i | i
CCn1c(=O)[nH]c(=O)c2c(N)c(C(=O)c3ccccc3OC)sc21 | i | i | i | 23µM
CCN(C(=O)CSc1nc(C)nc2sc(C)c(C)c12)C1CCS(=O)(=O)C1 (stereo unspecified) | i | i | i | i
CCCOC(=O)c1[nH]c2c(c1C)C(=O)CC(c1ccc(OC)c(OC)c1)C2 (stereo unspecified) | i | i | i | ?
O=C(C1CCC(Cn2c(=S)[nH]c3ccccc3c2=O)CC1)N1CCN(c2ccccc2)CC1 (stereo unspecified) | i | i | i | i
CCN1CCN(c2ccc(NC(=O)c3ccc([N+](=O)[O-])o3)cc2Cl)CC1 | ? | 13µM | i | ?
CCN(CC(=O)Nc1cc(Cl)ccc1C)C(=O)c1oc2ccc(OC)cc2c1C | i | i | i | 16µM
CC(C)C[C@@H]1O[C@H](CCc2ccccc2)CC2=C1C(=O)OC(C)(C)O2 | ? | 23.1µM | ? | i
O=C(Nc1ccc(OC(F)F)c(Cl)c1)Nc1ccc2c(c1)OCO2 | i | ? | ? | ?
SMILES | HT1080-NT tox | HT1080 IDH1KD tx | KB-3-1 tox | KB-V1 cytotox
CCOc1ccc(N(CC(=O)Nc2ccccc2OCC)S(=O)(=O)c2c(C)noc2C)cc1 | 2.3µM | 2.3µM | 3.3µM | 5.8µM
CCCCN(CCCC)c1ccc(/C=C2\C=Cc3ccccc32)cc1 | nt | nt | i | i
CCn1c(CN2CCCCC2)nc2cc(NC(=O)c3ccc([N+](=O)[O-])cc3)ccc21 | nt | nt | i | 6.5µM
COc1cccc(N2CCN(c3ccc4nnc(CCC(=O)O)n4n3)CC2)c1 | nt | nt | i | ?
COc1cc2nc(N3CCCCC3)nc(NC3CCN(C)CC3)c2cc1OC | 20µM | 11µM | nt | nt
CCN(CC)CCN(C(=O)c1ccc(C(=O)OC)cc1)c1nc2ccc(Cl)cc2s1 | nt | nt | i | i
CC(NC(=O)C1CCCC1)c1ccccc1 (stereo unspecified) | i | i | i | i
